# PubChem BioAssay (EPA / NIEHS)
# Activity calls are given as the source filed them. How the source made its calls: active means hit-call score of the fitted dose curve at least 0.9, where 1 is the maximum; inactive means score below 0.9.
# Legend:
# [1] = read-out: Interleukin-1 alpha (IL1a), IL1A (gene 3552); assay: BSK_KF3CT_IL1a: BioMAP Diversity Plus: KF3CT Assay for Interleukin-1 alpha (IL1a) Biomarker Activity (AID 2283070); conditions: primary human keratinocytes with fibroblasts; actives raise or lower the signal
# In short: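 Human keratinocyte plus foreskin fibroblast primary co-culture, sampled 24 h after chemical dosing. IL-1a measured by ELISA; responses fitted bidirectionally against DMSO baseline (negative control), so gain or loss of signal both count.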
# [2] = read-out: TIMP metallopeptidase inhibitor 2 (TIMP2), TIMP2 (gene 7077); assay: BSK_KF3CT_TIMP2: BioMAP Diversity Plus: KF3CT Assay for TIMP metallopeptidase inhibitor 2 (TIMP2) Biomarker Activity (AID 2283071); conditions: primary human keratinocytes with fibroblasts; actives raise or lower the signal
# In short: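 Human primary keratinocyte/foreskin fibroblast co-culture dosed with chemical and sampled at 24 h. TIMP-2 levels quantified by ELISA; bidirectional fitting against DMSO negative control as baseline.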
# [3] = read-out: Transforming growth factor beta 1 (TGFb1), TGFB1 (gene 7040); assay: BSK_KF3CT_TGFb1: BioMAP Diversity Plus: KF3CT Assay for Transforming growth factor beta 1 (TGFb1) Biomarker Activity (AID 2283072); conditions: primary human keratinocytes with fibroblasts; actives raise or lower the signal
# In short: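 Human keratinocyte plus foreskin fibroblast primary co-culture, dosed with chemical for 24 h. TGF-b1 quantified by ELISA. Activity fitted bidirectionally against DMSO negative control as baseline.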
# [4] = read-out: C-C motif chemokine 2 (Homo sapiens) (UniProt P13500); assay: BSK_KF3CT_MCP1: BioMAP Diversity Plus: KF3CT Assay for Monocyte Chemoattractant Protein 1 (MCP1/CCL2) Biomarker Activity (AID 2283073); conditions: primary human keratinocytes with fibroblasts; actives raise or lower the signal
# In short: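 Human keratinocyte–foreskin fibroblast co-culture; MCP-1 measured by ELISA 24 h after dosing. Bidirectional fit vs DMSO; cytotoxicity tracked by SRB total protein in parallel cultures.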
# [5] = read-out: Matrix Metallopeptidase 9 (MMP9), MMP9 (gene 4318); assay: BSK_KF3CT_MMP9: BioMAP Diversity Plus: KF3CT Assay for Matrix Metallopeptidase 9 (MMP9) Biomarker Activity (AID 2283074); conditions: primary human keratinocytes with fibroblasts; actives raise or lower the signal
# In short: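 Keratinocyte plus foreskin fibroblast human primary skin co-culture was dosed with chemical and MMP-9 was quantified by ELISA 24 h later. Bidirectional curve fitting used DMSO as negative control and activity baseline.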
# [6] = read-out: urokinase plasminogen activator (uPA), PLAU (gene 5328); assay: BSK_KF3CT_uPA: BioMAP Diversity Plus: KF3CT Assay for urokinase plasminogen activator (uPA) Biomarker Activity (AID 2283075); conditions: primary human keratinocytes with fibroblasts; actives raise or lower the signal
# In short: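 Human keratinocyte plus foreskin fibroblast primary co-culture exposed to chemical for 24 h. uPA levels were quantified by ELISA, and activity was fitted bidirectionally against a DMSO negative-control baseline.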
# [7] = read-out: CD40, CD40 (gene 958); assay: BSK_LPS_CD40: BioMAP Diversity Plus: LPS Assay for CD40 Biomarker Activity (AID 2283076); conditions: primary human HUVEC with PBMC; actives raise or lower the signal
# In short: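 HUVEC plus PBMC co-culture stimulated with LPS; CD40 quantified by ELISA 24 h after compound dosing. Fitting was bidirectional relative to DMSO. SRB staining of parallel cultures flagged overt cytotoxicity.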
# [8] = read-out: E-selectin (Homo sapiens) (UniProt P16581); assay: BSK_LPS_Eselectin: BioMAP Diversity Plus: LPS Assay for Eselectin Biomarker Activity (AID 2283077); conditions: primary human HUVEC with PBMC; actives raise or lower the signal
# In short: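 Human umbilical vein endothelial cells co-cultured with PBMC under LPS stimulation; cell-surface E-selectin measured by ELISA 24 h after dosing. Change in either direction versus DMSO, with SRB total-protein staining in parallel cultures for cytotoxicity.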
# [9] = BSK_LPS_SRB: Viability Assessment in the BioMAP Diversity Plus: LPS Assay (AID 2283079); conditions: primary human HUVEC with PBMC;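 further: total protein by sulforhodamine B absorbance as a cytotoxicity measure; measured one day after compound addition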
# In short: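 Co-culture of human umbilical vein endothelial cells and PBMC, read 24 h after dosing. Total protein by 0.1% SRB staining after 10% TCA fixation, absorbance at 560 nm; bidirectional fit against DMSO.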
# [10] = read-out: Interleukin-1 alpha (IL1a), IL1A (gene 3552); assay: BSK_LPS_IL1a: BioMAP Diversity Plus: LPS Assay for Interleukin-1 alpha (IL1a) Biomarker Activity (AID 2283080); conditions: primary human HUVEC with PBMC; actives raise or lower the signal
# In short: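 Human umbilical vein endothelial cells co-cultured with PBMC and stimulated with LPS; IL-1a measured by ELISA 24 h after dosing. Bidirectional fitting against DMSO; cytotoxicity checked by SRB staining in parallel cultures.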
# [11] = read-out: Monocyte Chemoattractant Protein-1 (MCP1), CCL2 (gene 6347); assay: BSK_LPS_MCP1: BioMAP Diversity Plus: LPS Assay for Monocyte Chemoattractant Protein-1 (MCP1) Biomarker Activity (AID 2283081); conditions: primary human HUVEC with PBMC; actives raise or lower the signal
# In short: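 Human umbilical vein endothelial cells co-cultured with PBMC, LPS-stimulated; secreted MCP-1 measured by ELISA 24 h after compound addition. Bidirectional curve fitting against DMSO baseline; SRB total-protein staining in parallel cultures for cytotoxicity.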
# [12] = BSK_LPS_PGE2: BioMAP Diversity Plus: LPS Assay for Prostaglandin E2 (PGE2) Biomarker Activity (AID 2283082); conditions: primary human HUVEC with PBMC; actives raise or lower the signal
# In short: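 HUVEC plus PBMC co-culture stimulated with LPS; secreted PGE2 quantified by ELISA 24 h after chemical dosing. Activity fitted bidirectionally against DMSO as negative control and baseline; parallel SRB total-protein staining served as cytotoxicity check.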
# [13] = read-out: Macrophage colony-stimulating factor (MCSF), CSF1 (gene 1435); assay: BSK_LPS_MCSF: BioMAP Diversity Plus: LPS Assay for Macrophage colony-stimulating factor (MCSF) Biomarker Activity (AID 2283083); conditions: primary human HUVEC with PBMC; actives raise or lower the signal
# In short: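 HUVEC–PBMC co-culture, M-CSF measured by ELISA 24 h after chemical dosing. Fitted in both directions relative to DMSO as negative control; overt cytotoxicity assessed by SRB total-protein staining in parallel cultures.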
# [14] = read-out: Tumor necrosis factor (Homo sapiens) (UniProt P01375); assay: BSK_LPS_TNFa: BioMAP Diversity Plus: LPS Assay for Tumour Necrosis Factor alpha (TNFa) Biomarker Activity (AID 2283085); conditions: primary human HUVEC with PBMC; actives raise or lower the signal;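 on AC50: TNFa protein level quantified by ELISA in the co-culture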
# In short: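 Human umbilical vein endothelial cells co-cultured with PBMC were exposed to test chemical and TNFa measured by ELISA 24 h after dosing. Bidirectional curve fitting was done relative to DMSO as negative control and baseline.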
# [15] = read-out: Vascular cell adhesion molecule 1 (VCAM1), VCAM1 (gene 7412); assay: BSK_LPS_VCAM1: BioMAP Diversity Plus: LPS Assay for Vascular cell adhesion molecule 1 (VCAM1) Biomarker Activity (AID 2283086); conditions: primary human HUVEC with PBMC; actives raise or lower the signal
# In short: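 Human umbilical vein endothelial cells co-cultured with peripheral blood mononuclear cells under LPS stimulation were exposed to test chemical for 24 h. VCAM-1 levels were then measured by ELISA, with bidirectional curve fitting relative to DMSO as negative control and baseline.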
# [16] = read-out: CD38, CD38 (gene 952); assay: BSK_SAg_CD38: BioMAP Diversity Plus: SAg Assay for CD38 Biomarker Activity (AID 2283087); conditions: primary human HUVEC with PBMC; actives raise or lower the signal
# In short: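 Fluorescence ELISA of cell-surface CD38 served as the read-out, with either increase or decrease fitted against DMSO controls. Cells were a human umbilical vein endothelium plus PBMC co-culture under SEB/TSST-1 stimulation, measured 24 h after dosing.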
# [17] = read-out: CD40, CD40 (gene 958); assay: BSK_SAg_CD40: BioMAP Diversity Plus: SAg Assay for CD40 Biomarker Activity (AID 2283088); conditions: primary human HUVEC with PBMC; actives raise or lower the signal
# In short: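 HUVEC plus PBMC co-culture, superantigen-activated, with CD40 read by ELISA 24 h after dosing. Curves fitted in both directions against DMSO. Overt cytotoxicity checked by parallel SRB total-protein staining.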
# [18] = read-out: CD69, CD69 (gene 969); assay: BSK_SAg_CD69: BioMAP Diversity Plus: SAg Assay for CD69 Biomarker Activity (AID 2283089); conditions: primary human HUVEC with PBMC; actives raise or lower the signal;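 on AC50: cell surface CD69 protein quantified by ELISA with fluorescence detection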
# In short: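 ELISA, fluorescence read-out: CD69 on human umbilical vein endothelial cell + PBMC co-culture, 24 h post-dosing. Gain or loss of signal fitted bidirectionally against DMSO baseline.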
# [19] = read-out: Tissue Factor, F3 (gene 2152); assay: BSK_LPS_TissueFactor: BioMAP Diversity Plus: LPS Assay for Tissue Factor Biomarker Activity (AID 2283084); conditions: primary human HUVEC with PBMC; actives raise or lower the signal
# In short: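 Human umbilical vein endothelial cells co-cultured with PBMC were dosed with compound. Cell-surface CD142 was measured by ELISA 24 h later. Activity was fitted bidirectionally against DMSO, with SRB total-protein staining in parallel cultures for cytotoxicity.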
# [20] = read-out: Interleukin-8 (IL8), CXCL8 (gene 3576); assay: BSK_LPS_IL8: BioMAP Diversity Plus: LPS Assay for Interleukin-8 (IL8) Biomarker Activity (AID 2283078); conditions: primary human HUVEC with PBMC; actives raise or lower the signal
# In short: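 Human umbilical vein endothelial cells co-cultured with PBMC, LPS-stimulated, exposed to compound for 24 h. IL-8 quantified by ELISA; fitted in both directions against DMSO, with SRB total-protein staining of parallel cultures for cytotoxicity.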
# E-selectin (Homo sapiens), sequence (P16581 whole entry, looked up): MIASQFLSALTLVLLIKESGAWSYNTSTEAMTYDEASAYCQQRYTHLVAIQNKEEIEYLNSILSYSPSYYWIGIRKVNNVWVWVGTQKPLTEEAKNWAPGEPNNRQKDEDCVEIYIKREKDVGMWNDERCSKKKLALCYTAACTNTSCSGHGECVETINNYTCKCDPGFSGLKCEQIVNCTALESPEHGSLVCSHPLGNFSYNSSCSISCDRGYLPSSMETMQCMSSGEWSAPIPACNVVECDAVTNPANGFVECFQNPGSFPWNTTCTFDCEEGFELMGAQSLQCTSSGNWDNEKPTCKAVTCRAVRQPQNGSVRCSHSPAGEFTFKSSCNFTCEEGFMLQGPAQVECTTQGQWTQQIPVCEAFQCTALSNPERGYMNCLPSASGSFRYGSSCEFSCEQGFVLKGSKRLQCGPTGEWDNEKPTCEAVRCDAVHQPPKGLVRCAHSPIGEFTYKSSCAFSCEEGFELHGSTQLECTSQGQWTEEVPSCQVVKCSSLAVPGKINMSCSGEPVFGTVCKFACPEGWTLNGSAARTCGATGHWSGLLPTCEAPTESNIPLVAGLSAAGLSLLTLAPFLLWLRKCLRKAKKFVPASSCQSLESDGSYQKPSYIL
# Tumor necrosis factor (Homo sapiens), sequence (P01375 whole entry, looked up): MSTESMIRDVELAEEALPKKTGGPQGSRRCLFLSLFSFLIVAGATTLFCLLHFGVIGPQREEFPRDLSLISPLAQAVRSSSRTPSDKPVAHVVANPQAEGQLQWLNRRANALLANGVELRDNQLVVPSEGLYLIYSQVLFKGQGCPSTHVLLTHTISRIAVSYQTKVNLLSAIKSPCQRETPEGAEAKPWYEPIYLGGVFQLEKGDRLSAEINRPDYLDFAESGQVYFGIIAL
structure (smiles),measurement,setting,value
CNC(C)=O,outcome,[1],inactive
same,outcome,[2],inactive
same,outcome,[3],inactive
same,outcome,[4],inactive
same,outcome,[5],inactive
same,outcome,[6],inactive
same,outcome,[7],inactive
same,outcome,[8],inactive
same,outcome,[9],inactive
same,outcome,[10],inactive
same,outcome,[11],inactive
same,outcome,[12],inactive
same,outcome,[13],inactive
same,outcome,[14],inactive
same,outcome,[15],inactive
same,outcome,[16],inactive
same,outcome,[17],inactive
same,outcome,[18],inactive
O=C(O)c1cccc(C(=O)O)c1,outcome,[1],inactive
same,outcome,[2],inactive
same,outcome,[3],inactive
same,AC50,[4],0.323 µM (active)
same,outcome,[5],inactive
same,outcome,[6],inactive
same,outcome,[7],inactive
same,outcome,[8],inactive
same,outcome,[9],inactive
same,outcome,[10],inactive
same,outcome,[11],inactive
same,outcome,[12],inactive
same,outcome,[13],inactive
same,outcome,[19],inactive
same,outcome,[14],inactive
same,outcome,[15],inactive
same,outcome,[16],inactive
same,outcome,[17],inactive
same,outcome,[18],inactive
CC(C)C(=O)Nc1ccc([N+](=O)[O-])c(C(F)(F)F)c1,outcome,[1],inactive
same,outcome,[2],inactive
same,outcome,[3],inactive
same,outcome,[4],inactive
same,outcome,[5],inactive
same,outcome,[6],inactive
same,outcome,[7],inactive
same,outcome,[8],inactive
same,outcome,[9],inactive
same,outcome,[10],inactive
same,outcome,[11],inactive
same,outcome,[12],inactive
same,outcome,[13],inactive
same,outcome,[19],inactive
same,outcome,[14],inactive
same,outcome,[15],inactive
same,AC50,[16],14.7 µM (active)
same,outcome,[17],inactive
same,AC50,[18],20 µM (active)
CCn1nc(C)c2c1C(=O)NCC(c1ccc(O)cc1)=N2,outcome,[1],inactive
same,outcome,[2],inactive
same,outcome,[3],inactive
same,outcome,[4],inactive
same,outcome,[5],inactive
same,outcome,[6],inactive
same,outcome,[7],inactive
same,outcome,[8],inactive
same,outcome,[20],inactive
same,outcome,[9],inactive
same,outcome,[10],inactive
same,outcome,[11],inactive
same,outcome,[12],inactive
same,outcome,[13],inactive
same,AC50,[14],0.78 µM (active)
same,outcome,[15],inactive
same,AC50,[16],8.91 µM (active)
same,AC50,[17],20 µM (active)
same,outcome,[18],inactive
